The values that follow come from PubChem BioAssay.

Assay [1] in a line: rapamycin-like changes in RPL19A-GFP expression – cell-based, S. cerevisiae, multiplex flow cytometry, primary screen (AID 1862; in the data active means percent of DMSO control GFP below about 86%;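 further: lower values mimic rapamycin by blocking the RPL19A rise seen in DMSO cells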). The following applies: S. cerevisiae RPL19A-GFP strain, flow cytometry fluorescence, 3 h; at 10 µM; stronger effect = lower value. (Flow cytometry measures light scatter and fluorescence of single cells or particles in a stream.)
A short description of assay [2]: TOR pathway GLN3 branch reporter MEP2-GFP changes – S. cerevisiae, multiplex flow cytometry, primary screen (AID 1867;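 active means GFP response, as percent of the DMSO control, above the screen-wide mean plus 3 SD, about 139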;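 further: median GFP channel fluorescence of barcode-gated MEP2-GFP cells measured by flow cytometry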). The following applies: S. cerevisiae MEP2-GFP strain, 3 h, at 10 µM, stronger effect = higher value, 100% means same as DMSO wells.
The nature of assay [3]: TOR pathway RTG branch CIT2 reporter changes – S. cerevisiae, GFP fusion, multiplex flow cytometry, primary screen (AID 1870;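 active means percent response above a set limit, the screen-wide mean plus 3 SD, cut at about 130% in these data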;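 further: barcoded CIT2-GFP strain pooled with four other GFP strains with rapamycin as positive control; median GFP fluorescence per well over plate mean of DMSO wells so 100% = DMSO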). The following applies: S. cerevisiae CIT2-GFP expression, 3 h, at 10 µM, stronger effect = higher value.
A short description of assay [4]: TOR pathway LAP4-GFP level changes – S. cerevisiae, multiplex flow cytometry, primary screen (AID 1873;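 active means GFP signal, as percent of the solvent control, above the screen mean plus 3 SD, about 149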). The following applies: S. cerevisiae LAP4-GFP expression, 3 h, at 10 µM, stronger effect = higher value.
The nature of assay [5]: yeast AGP1-GFP level changes, GLN3 branch – cell-based, multiplex flow cytometry, S. cerevisiae, primary screen (AID 1887;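 active means GFP signal above the screen-wide mean plus 3 SD, that is over about 124.5% of the solvent control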;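 further: AGP1-GFP fusion strain of S. cerevisiae within a five-strain barcoded multiplex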). The following applies: 3 h, at 10 µM, stronger effect = higher value.
The nature of assay [6]: reduced mouse 2C T cell binding to pMHC/ICAM-1 vesicles – MLPCN validation set, flow cytometry, LFA-1/ICAM-1 modulator project, pilot screen (AID 2523;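 active means response below a set limit, under 55% cells CD8-positive and vesicle-bound, and CD8 cells' 90th-percentile brightness under 279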;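 on vesicle binding response: mean PE anti-B7-1 fluorescence of CD8+ cells relative to row control; 100% = QL9-loaded vesicles with DMSO vehicle in the same plate row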). The following applies: 2C mouse CD8+ T cells, at 7 µM, stronger effect = lower value; double positive events: measured here: CD8+/vesicle+ event percentage.
Assay [7] concerns the target Integrin beta-1 (Homo sapiens) + Integrin alpha-4 (Homo sapiens) (UniProt P13612+P05556). The experiment in a line: alpha4beta1 integrin LIBS antibody binding reduction – U937 cells, HUTS-21 mAb, flow cytometry, validation set, VLA-4 allosteric modulator project, pilot screen (AID 2674;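 active means inhibition above 50%, about 3 SD of the validation set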;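 further: antibody binding induced by the VLA-4 ligand LDV present at three times its Kd; 0% = LDV ligand with antibody and no compound and 100% = antibody without LDV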). Particulars: HUTS-21 LIBS mAb binding, at 6.7 µM, stronger effect = higher value, binding induced by LDV ligand.

Assay [8] is described as follows: calorie-restriction mimetic ROS inhibitors, yeast – validation compound set, pilot screen (AID 2706;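 active means superoxide response below 65% of plate, a cut near 3 SD across the whole screen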;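 further: yeast exposed to compound for one week at 30 degrees C before staining; 100% = mean of all compound wells on the same plate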). The following applies: S. cerevisiae aging, superoxide DHE fluorescence; at 10 µM; stronger effect = lower value.
Assay [9] concerns the target Beta-adrenergic receptor kinase 1 (Homo sapiens) (UniProt P25098). The experiment in a line: GRK2 binders displacing RNA aptamer, biochemical, validation, human GRK2, bead flow cytometry (AID 488806;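 active means aptamer binding inhibition above 30%, about 3 SD of noise from non-fluorescent compounds; inactive means inhibition at or below 30%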). The following applies: bead-bound GRK2, FAM-aptamer displacement, at 10 µM, stronger effect = higher value.
Assay [10] concerns the target Beta-2 adrenergic receptor (Homo sapiens) (UniProt P07550). The experiment in a line: agonist-induced loss of surface beta2AR – cell-based, FAP fluorogen, flow cytometry, validation set, pilot screen (AID 504459).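 Further: agonist-driven loss of surface beta2AR via internalization measured by FAP dye flow cytometry.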 The following applies: Am2.2-beta2AR cells, at 10 µM, stronger effect = higher value.
For assay [11], the target named is AP-2 complex subunit beta (Homo sapiens) (UniProt P63010). Put plainly: beta-arrestin/AP2 interaction blockers – biochemical, validation set, GST-AP2 beads, flow cytometry, pilot screen (AID 504541;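 active means inhibition above 54%, about 3 SD of non-fluorescent compounds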;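 further: AP2 carries R879A mutation and is captured from E. coli lysate; bead-bound FITC arrestin peptide fluorescence measuring arrestin peptide binding to AP2; 0% = DMSO wells and 100% = excess unlabeled arrestin peptide control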). The following applies: FITC arrestin peptide, at 10 µM, stronger effect = higher value, AP2 beta2 appendage fragment, R879A mutant.
Sequence of AP-2 complex subunit beta (Homo sapiens) (P63010 whole entry, looked up, the tested form may be a part, one chain of several): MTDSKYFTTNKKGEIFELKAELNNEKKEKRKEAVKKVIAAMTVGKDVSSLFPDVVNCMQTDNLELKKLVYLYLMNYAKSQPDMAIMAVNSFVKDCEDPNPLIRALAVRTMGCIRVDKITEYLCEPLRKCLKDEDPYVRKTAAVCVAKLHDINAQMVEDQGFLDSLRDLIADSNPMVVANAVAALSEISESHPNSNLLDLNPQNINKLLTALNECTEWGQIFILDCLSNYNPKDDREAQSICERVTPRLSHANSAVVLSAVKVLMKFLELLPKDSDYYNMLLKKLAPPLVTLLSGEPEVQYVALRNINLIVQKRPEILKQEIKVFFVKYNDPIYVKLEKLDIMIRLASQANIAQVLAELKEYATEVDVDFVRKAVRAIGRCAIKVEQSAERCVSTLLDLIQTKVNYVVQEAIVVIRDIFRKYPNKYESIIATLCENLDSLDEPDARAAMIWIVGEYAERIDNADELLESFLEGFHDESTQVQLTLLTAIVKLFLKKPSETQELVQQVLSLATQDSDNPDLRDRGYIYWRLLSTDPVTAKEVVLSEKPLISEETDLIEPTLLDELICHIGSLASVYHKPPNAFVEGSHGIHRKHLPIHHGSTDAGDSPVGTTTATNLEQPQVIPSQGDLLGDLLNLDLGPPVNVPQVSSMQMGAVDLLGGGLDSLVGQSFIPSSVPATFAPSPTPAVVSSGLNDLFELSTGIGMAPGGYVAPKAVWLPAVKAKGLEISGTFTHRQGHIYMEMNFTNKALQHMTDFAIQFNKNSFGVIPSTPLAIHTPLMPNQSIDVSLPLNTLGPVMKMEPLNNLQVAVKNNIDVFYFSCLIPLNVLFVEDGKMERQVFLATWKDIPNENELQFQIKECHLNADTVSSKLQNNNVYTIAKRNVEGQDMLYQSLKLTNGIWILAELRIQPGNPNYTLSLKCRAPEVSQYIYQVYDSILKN
Assay [12] is described as follows: cytosolic pH regulators acting via V-ATPase – S. cerevisiae, pHLuorin, HTS validation (AID 504600; in the data active means response above about 15%;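 further: plate controls were DMSO for no effect and reference compound for full effect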). Particulars: V-ATPase proton transport, at 10 µM, stronger effect = higher value.
In assay [13] the test system is anti-desmoglein-3 scFv antibody binding to human DSG3. Put plainly: blockers of pathogenic pemphigus antibody–desmoglein-3 binding – biochemical, validation compound set, bead-based, flow cytometry, pilot screen (AID 588368;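 active means binding below the plate cutoff, the plate median minus 3 SD, with a reading above zero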;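 further: signal is the median channel fluorescence of bead-bound GFP antibody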). The following applies: Protein G beads, DSG3-Fc, scFv-GFP binding, at 10 µM, stronger effect = lower value.
A short description of assay [14]: Nile Red efflux blockade in pump-expressing yeast – validation compound set, multiplex, phenotypic, pilot screen (AID 588506;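 active means efflux inhibition above 0.42, the validation set average plus 4 SD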;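 further: Nile Red retained in cells so higher fluorescence means more efflux inhibition; 0 = negative control wells and 1 = enniatin B 25 µM full block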). The following applies: S. cerevisiae pump-expressing triplex, Nile Red efflux flow cytometry; at 10 µM; stronger effect = higher value; the pumps come from Candida albicans.
Assay [15] addresses ATP-binding cassette sub-family B member 6 (Homo sapiens) (UniProt Q9NP58). The experiment in a line: blockers of ABCB6-driven porphyrin uptake – K562-ABCB6 cells, flow cytometry, validation set, pilot screen (AID 588550;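 active means inhibition above the screen-wide mean plus 3 SD, about 51%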;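 further: 0% = DMSO wells and 100% = benzethonium chloride 70 µM positive control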). The following applies: K562-ABCB6 porphyrin accumulation, 1 h, at 10 µM, stronger effect = higher value.
Assay [16] can be described thus: AML differentiation inducers, ER-HoxA9 marrow cells – cell-based, GFP/MAC1 double positive, flow cytometry, validation set, primary screen (AID 588685;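 active means differentiation response of at least 50%, scaled between solvent and reference control, from cells with both markers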;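 further: compound exposure lasts four days before antibody staining and flow analysis; 0% = DMSO wells and 100% = 5 µM fulvestrant positive control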). Particulars: stronger effect = higher value, normalized: vehicle 0, fulvestrant 100.

Inconclusive results are not listed. Calls of active or inactive are those of the source.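 How the source made its calls, unless noted: active means percent response above 42, roughly 3 SD of non-fluorescent test compounds; inactive means the rest.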

Sequence of ATP-binding cassette sub-family B member 6 (Homo sapiens) (Q9NP58 whole entry, looked up): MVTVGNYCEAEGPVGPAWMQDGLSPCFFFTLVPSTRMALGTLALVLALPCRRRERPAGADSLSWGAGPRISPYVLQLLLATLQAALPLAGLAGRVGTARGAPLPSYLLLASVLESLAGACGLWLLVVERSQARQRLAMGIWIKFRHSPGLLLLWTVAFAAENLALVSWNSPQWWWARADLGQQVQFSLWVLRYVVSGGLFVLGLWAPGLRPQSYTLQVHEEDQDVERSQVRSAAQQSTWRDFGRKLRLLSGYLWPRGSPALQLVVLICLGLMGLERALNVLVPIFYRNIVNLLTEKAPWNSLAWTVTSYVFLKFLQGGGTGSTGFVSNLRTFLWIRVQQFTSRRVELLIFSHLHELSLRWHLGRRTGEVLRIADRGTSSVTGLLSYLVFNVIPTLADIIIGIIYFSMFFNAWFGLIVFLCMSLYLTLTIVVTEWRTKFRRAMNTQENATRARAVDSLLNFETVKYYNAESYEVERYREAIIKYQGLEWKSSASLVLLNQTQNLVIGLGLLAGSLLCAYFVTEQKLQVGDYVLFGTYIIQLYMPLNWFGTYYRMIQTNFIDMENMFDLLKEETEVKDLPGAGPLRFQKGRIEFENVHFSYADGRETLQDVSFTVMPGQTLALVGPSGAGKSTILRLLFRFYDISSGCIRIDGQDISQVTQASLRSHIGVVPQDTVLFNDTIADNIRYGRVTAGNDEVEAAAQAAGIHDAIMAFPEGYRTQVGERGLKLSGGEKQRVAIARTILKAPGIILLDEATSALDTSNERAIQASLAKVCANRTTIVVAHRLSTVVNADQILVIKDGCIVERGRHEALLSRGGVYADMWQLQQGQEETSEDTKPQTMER
Sequence of Integrin beta-1 (Homo sapiens) + Integrin alpha-4 (Homo sapiens) (P05556 whole entry, looked up): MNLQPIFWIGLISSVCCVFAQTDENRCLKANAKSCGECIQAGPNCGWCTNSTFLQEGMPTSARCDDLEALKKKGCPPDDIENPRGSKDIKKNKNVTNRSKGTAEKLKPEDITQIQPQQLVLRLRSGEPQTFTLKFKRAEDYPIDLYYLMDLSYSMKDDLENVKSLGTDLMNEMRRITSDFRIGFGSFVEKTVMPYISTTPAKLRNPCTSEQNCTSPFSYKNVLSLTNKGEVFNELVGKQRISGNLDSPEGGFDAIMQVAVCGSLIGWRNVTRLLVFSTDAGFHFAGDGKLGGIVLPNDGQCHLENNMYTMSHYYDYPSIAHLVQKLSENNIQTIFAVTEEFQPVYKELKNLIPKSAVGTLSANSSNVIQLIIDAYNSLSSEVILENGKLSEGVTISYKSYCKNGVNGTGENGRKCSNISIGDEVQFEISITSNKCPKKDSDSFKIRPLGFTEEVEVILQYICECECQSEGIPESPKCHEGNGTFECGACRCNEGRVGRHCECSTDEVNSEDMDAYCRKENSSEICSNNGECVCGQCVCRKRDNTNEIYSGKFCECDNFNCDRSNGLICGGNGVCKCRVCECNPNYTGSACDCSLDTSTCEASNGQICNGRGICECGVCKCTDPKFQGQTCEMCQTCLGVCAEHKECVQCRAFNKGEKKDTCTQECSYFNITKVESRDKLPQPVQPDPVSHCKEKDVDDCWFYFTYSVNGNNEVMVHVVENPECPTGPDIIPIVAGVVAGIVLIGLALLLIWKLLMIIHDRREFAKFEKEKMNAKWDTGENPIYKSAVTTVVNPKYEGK
Sequence of Integrin beta-1 (Homo sapiens) + Integrin alpha-4 (Homo sapiens) (P13612 whole entry, looked up): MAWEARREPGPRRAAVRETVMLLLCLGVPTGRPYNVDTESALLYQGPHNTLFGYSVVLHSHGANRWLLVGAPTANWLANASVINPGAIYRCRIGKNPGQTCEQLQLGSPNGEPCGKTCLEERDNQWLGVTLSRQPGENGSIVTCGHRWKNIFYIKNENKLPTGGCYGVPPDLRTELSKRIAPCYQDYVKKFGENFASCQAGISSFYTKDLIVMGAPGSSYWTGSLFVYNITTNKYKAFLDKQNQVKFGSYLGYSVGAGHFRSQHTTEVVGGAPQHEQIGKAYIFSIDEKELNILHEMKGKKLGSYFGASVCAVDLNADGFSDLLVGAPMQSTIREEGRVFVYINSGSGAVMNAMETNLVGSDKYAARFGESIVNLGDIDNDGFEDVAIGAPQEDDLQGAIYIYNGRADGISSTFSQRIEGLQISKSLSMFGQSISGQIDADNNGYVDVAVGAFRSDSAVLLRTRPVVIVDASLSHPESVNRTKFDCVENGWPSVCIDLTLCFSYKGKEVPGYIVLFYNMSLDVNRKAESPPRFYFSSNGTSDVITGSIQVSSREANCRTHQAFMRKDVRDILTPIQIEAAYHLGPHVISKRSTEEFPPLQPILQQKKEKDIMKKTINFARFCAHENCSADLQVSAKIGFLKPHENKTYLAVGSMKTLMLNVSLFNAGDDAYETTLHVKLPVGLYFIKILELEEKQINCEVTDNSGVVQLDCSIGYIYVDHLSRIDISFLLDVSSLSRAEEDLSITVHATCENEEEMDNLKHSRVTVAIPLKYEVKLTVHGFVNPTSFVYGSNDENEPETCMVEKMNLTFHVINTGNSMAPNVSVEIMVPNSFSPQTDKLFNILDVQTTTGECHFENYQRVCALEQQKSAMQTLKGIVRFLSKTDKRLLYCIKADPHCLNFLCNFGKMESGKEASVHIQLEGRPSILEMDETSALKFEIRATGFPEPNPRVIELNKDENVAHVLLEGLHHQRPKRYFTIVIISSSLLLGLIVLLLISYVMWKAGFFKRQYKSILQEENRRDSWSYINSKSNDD
Sequence of Beta-2 adrenergic receptor (Homo sapiens) (P07550 whole entry, looked up): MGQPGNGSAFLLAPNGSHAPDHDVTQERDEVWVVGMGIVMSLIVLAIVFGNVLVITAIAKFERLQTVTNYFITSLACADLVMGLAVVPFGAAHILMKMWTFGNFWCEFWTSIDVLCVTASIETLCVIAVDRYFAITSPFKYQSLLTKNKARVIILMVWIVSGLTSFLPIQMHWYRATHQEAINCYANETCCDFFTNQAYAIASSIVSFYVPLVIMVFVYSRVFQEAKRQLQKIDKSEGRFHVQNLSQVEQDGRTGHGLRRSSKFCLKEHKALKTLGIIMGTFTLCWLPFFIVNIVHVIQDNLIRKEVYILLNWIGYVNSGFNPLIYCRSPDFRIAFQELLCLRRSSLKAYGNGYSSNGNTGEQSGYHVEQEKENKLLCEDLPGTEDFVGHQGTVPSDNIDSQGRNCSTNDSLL
Sequence of Beta-adrenergic receptor kinase 1 (Homo sapiens) (P25098 whole entry, looked up): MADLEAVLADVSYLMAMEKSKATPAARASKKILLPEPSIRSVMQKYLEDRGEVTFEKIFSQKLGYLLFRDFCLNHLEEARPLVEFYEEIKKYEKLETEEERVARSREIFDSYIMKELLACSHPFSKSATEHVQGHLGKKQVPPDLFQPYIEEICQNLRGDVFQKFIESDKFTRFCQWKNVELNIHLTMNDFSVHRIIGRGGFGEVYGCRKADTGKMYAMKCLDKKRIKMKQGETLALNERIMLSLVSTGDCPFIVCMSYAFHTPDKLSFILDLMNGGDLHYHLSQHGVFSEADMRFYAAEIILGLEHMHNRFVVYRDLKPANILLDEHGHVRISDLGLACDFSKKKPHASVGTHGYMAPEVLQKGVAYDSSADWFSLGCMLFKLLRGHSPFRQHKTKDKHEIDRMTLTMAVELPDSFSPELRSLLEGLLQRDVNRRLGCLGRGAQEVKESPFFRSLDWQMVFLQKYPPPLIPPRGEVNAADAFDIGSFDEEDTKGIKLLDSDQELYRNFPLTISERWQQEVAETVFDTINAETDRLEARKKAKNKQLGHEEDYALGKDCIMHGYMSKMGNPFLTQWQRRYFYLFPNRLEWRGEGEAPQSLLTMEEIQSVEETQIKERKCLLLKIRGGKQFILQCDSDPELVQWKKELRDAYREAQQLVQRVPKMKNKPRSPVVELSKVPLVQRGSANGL

Consider `Brc1c(NC2=NCCN2)ccc2nccnc12`, for which the percent of DMSO control GFP in assay [1] was 95% (inactive). Besides, the GFP response vs DMSO is 105% (inactive) in [2] and 119% (inactive) in assay [4]. Moreover, the percent response of DMSO control in assay [3] was 93.9% (inactive). Moreover, the GFP response, % of DMSO in assay [5] is 103% (inactive). Moreover, the double positive events in assay [6] is 56.2%. In assay [6], the vesicle binding response is 191% (inactive). Moreover, the values for the inhibition in assay [7], in assay [11] and in assay [15] were 6.4% (inactive), 10.1% (inactive) and 1% (inactive), respectively. For the same molecule, in [8], the superoxide response (% of plate) is 95.4% (inactive). Further, in assay [9], the aptamer binding inhibition is 3% (inactive). Besides, the response is -8.4% (inactive) in [10] and 0.44% (inactive) in [12]. Further, the binding (% of control) in assay [13] was 102% (inactive). For the same molecule, the efflux inhibition (fraction of control) in assay [14] was -0.24 (inactive). The differentiation response in [16] is -12% (inactive).

With `Cc1ccccc1-c1nn(-c2ccc(F)cc2F)cc1CNCCN(C)C`, the percent of DMSO control GFP in assay [1] was 106% (inactive). Moreover, the figures for the GFP response vs DMSO in assay [2] and in [4] were 103% (inactive) and 98.6% (inactive), respectively. Also, the percent response of DMSO control in assay [3] was 116% (inactive). In addition, the GFP response, % of DMSO in [5] was 102% (inactive). The double positive events in [6] was 62%. Moreover, the vesicle binding response in [6] was 51.7% (inactive). Further, the inhibition (usually the relative decrease from the control value, in per cent) in assay [7] was 13% (inactive); in assay [11] it was -6% (inactive); in assay [15], -15% (inactive). Also, the superoxide response (% of plate) in assay [8] is 90.2% (inactive). The aptamer binding inhibition in assay [9] is -11% (inactive). Also, the values for the response in assay [10] and in assay [12] were -7.22% (inactive) and 3.34% (inactive), respectively. Moreover, the binding (% of control) in assay [13] was 103% (inactive). The efflux inhibition (fraction of control) in assay [14] is -0.07 (inactive). In [16], the differentiation response was -5.62% (inactive).

Take `Cc1ccc2occ(C(=O)c3ccco3)c(=O)c2c1`: the percent of DMSO control GFP in assay [1] is 101% (inactive). The values for the GFP response vs DMSO in [2] and in assay [4] were 101% (inactive) and 85.9% (inactive), respectively. For the same molecule, in assay [3], the percent response of DMSO control was 89.5% (inactive). Moreover, the GFP response, % of DMSO in [5] was 86.1% (inactive). This molecule displayed a double positive events in [6] of 60.6%. Moreover, in assay [6], the vesicle binding response is 99.1% (inactive). Further, the inhibition is 6.85% (inactive) in [7], -6.83% (inactive) in assay [11] and 1% (inactive) in [15]. Further, in [8], the superoxide response (% of plate) is 104% (inactive). Further, the aptamer binding inhibition in assay [9] is 2% (inactive). Further, the response was -3.74% (inactive) in assay [10] and 0.29% (inactive) in assay [12]. Besides, in [13], the binding (% of control) is 99.7% (inactive). In addition, the efflux inhibition (fraction of control) in assay [14] was -0.31 (inactive). The differentiation response in assay [16] was 0% (inactive).

For `O=C(NCc1ccc2c(c1)OCO2)c1ccc2c(c1)OCCO2`, the percent of DMSO control GFP in assay [1] was 101% (inactive). The GFP response vs DMSO is 105% (inactive) in assay [2] and 92.6% (inactive) in assay [4]. For the same molecule, the percent response of DMSO control in assay [3] was 105% (inactive). Moreover, in assay [5], the GFP response, % of DMSO is 101% (inactive). For the same molecule, the double positive events in [6] turned out to be 61%. Besides, the vesicle binding response in assay [6] was 132% (inactive). Besides, the inhibition in [7] is 11% (inactive); in assay [11], -6.32% (inactive); in assay [15], 11% (inactive). In assay [8], the superoxide response (% of plate) is 104% (inactive). In addition, in assay [9], the aptamer binding inhibition is -1% (inactive). The response in [10] was 0.83% (inactive); in assay [12] it was -0.38% (inactive). Moreover, in [13], the binding (% of control) is 103% (inactive). For the same molecule, in assay [14], the efflux inhibition (fraction of control) was -0.21 (inactive). Moreover, the differentiation response in assay [16] was 20.3% (inactive).

Regarding `CC(C)OC(=O)CC12CN3CN(C1)CC(CC(=O)OC(C)C)(C3)C2=O`, the percent of DMSO control GFP in [1] is 99.5% (inactive). Further, the GFP response vs DMSO in [2] is 115% (inactive); in assay [4], 119% (inactive). For the same molecule, the percent response of DMSO control in assay [3] is 90.1% (inactive). In assay [5], the GFP response, % of DMSO was 105% (inactive). In addition, the double positive events in [6] worked out at 60.5%. Besides, in [6], the vesicle binding response was 179% (inactive). The inhibition was -0.43% (inactive) in assay [7], 11.2% (inactive) in assay [11] and 11% (inactive) in [15]. Moreover, in assay [8], the superoxide response (% of plate) is 92.3% (inactive). The aptamer binding inhibition in [9] is 1% (inactive). The response in assay [10] was -2.44% (inactive); in [12], -2% (inactive). For the same molecule, the binding (% of control) in [13] is 103% (inactive). Also, the efflux inhibition (fraction of control) in [14] was 0.12 (inactive). In addition, the differentiation response in assay [16] was 39.2% (inactive).
